# In the library only some 4.3% were active in any assay of this set; here they are far more common.
# uPA generation – qHTS for Inhibitors of Cell Surface uPA Generation; cell surface uPA generation assay, qHTS; Potency, µM (top dose mostly 38.3 µM), for inactives: at the highest dose activity change, negative = inhibition, most hits filed as inhibitors; hit rate 0.31% among 330,000; AID 540303, 2011; active = well fitted inhibition curve with a large enough effect; inconclusive = small, poorly fitted or top-dose-only effect; inactive = no such curve, though single readings can be large or run the other way; tested in mouse RAW 264.7 cells; note: potency is the fitted concentration of half-maximal effect; % is set by controls: 0 for no effect and ±100 for the full control effect; nearly all actives have a fitted effect of over 55% in size
# Giardia kill – Small Molecules that selectively kill Giardia lamblia: qHTS; activity change, % at 7.66 µM, hits read low; hit rate 0.15% among 340,000; Giardia lamblia trophozoite viability; AID 540267, 2011; in the data active = activity change below about -80%; inconclusive = between about -30% and that limit;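 note: parasites exposed to compound for two days anaerobically before the ATP read; % is set by controls: 0 for no effect and ±100 for the full control effect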
#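 Compounds were tested on trophozoites seeded at 100 cells/well and held 48 hrs at 37 deg C anaerobically. An ATP-based luminescent kit measured the remaining live cells.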
# SW480 rereplic – A quantitative high throughput screen for small molecules that induce DNA re-replication in SW480 colon adenocarcinoma cells; Potency, µM (series often up to 46.1 µM), for inactives: at the top dose re-replication activation, actives largely listed as activators; AID 624297, 2012; hit rate 1.8% among 340,000; SW480 DNA re-replication, Hoechst DNA content imaging, 48 h; note: potency is the fitted concentration of half-maximal effect; % of control where 0% means no effect; nearly all actives have a fitted effect of over 55% in size
#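 250 cells/well; 23 nL cpd via pin tool; 48 hr, 37 C, 5% CO2; Hoechst 40 min; imager read of total nuclear intensity, ex 405/em 500-530 nm.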
# MCF10A rerep – A quantitative high throughput screen for small molecules that induce DNA re-replication in MCF 10a normal breast cells; MCF 10A DNA re-replication, Hoechst nuclear intensity, 48 h; Potency, µM (series often up to 46.1 µM), without a hit: at the top dose activity, positive = re-replication, usual class: activators; hit rate 2.9% among 350,000; AID 624296, 2012; note: potency is the fitted concentration of half-maximal effect; % of control where 0% means no effect; nearly all actives have a fitted effect of over 50% in size
# * = called active by the depositor; ? = inconclusive; · = no result shown; [ ] = remark or other dose. Unless noted, calls come from the whole dose curve; as a rule, active = well fitted activation curve with a large enough effect; inconclusive = small, poorly fitted or top-dose-only effect; inactive = no such curve, though single readings can be large or run the other way.
SMILES,uPA generation,Giardia kill,SW480 rereplic,MCF10A rerep
COc1ccccc1CNC(=O)COC(=O)c1cc(C)nc2ccccc12,7.7%,-4.0,-4.0%,6.1%
CC(Oc1cccc(Cl)c1)C(=O)Nc1cc(S(=O)(=O)N2CCOCC2)ccc1N1CCCCC1 (stereo unspecified),-12.1%,13.6,-79.9%,13µM*
CCOc1ccccc1NC(=O)CSC1=C(C#N)C(c2ccco2)C(C(=O)Nc2nc3ccccc3s2)=C(C)N1 (stereo unspecified),9.1%,-7.4,3.66µM*,?
C=CCNC(=O)c1ccc2c3n(nc2c1)-c1ccccc1CO3,1.41µM*,?,-145.3%[9.22 µM],1.3%
CC(Sc1nnc(Cc2ccccc2)o1)C(=O)NC1(C#N)CCCCC1 (stereo unspecified),-7.2%,0.5,-12.2%,20.9%
CN(C)S(=O)(=O)c1cccc(NC(=O)c2cccc(S(=O)(=O)N3CCc4ccccc43)c2)c1,?,1.9,0.9%,2.4%
COc1cc(OC)c2c(-c3cccc(-c4ccc(CO)cc4)c3)cc(=O)oc2c1,0.891µM*,23.4,0.731µM*,?
O=C(CCCN1C(=O)/C(=C/c2cccc(Br)c2)SC1=S)N1CCOCC1,3.0%,-15.2,4.8%,19.8%
COc1ccc2[nH]c3c(c2c1)CCN1C(=O)N([C@@H](C)C(=O)NCc2ccco2)C(=O)[C@]31C,-2.0%,3.0,?,-2.5%
O=c1cc(N2CCN(c3ccccc3Cl)CC2)[nH]c(=O)n1Cc1ccc(F)cc1,-7.9%,44.2,?,2.06µM*
CC(=O)c1ccc(NC(=S)N2CCN(c3cccc(Cl)c3)CC2)cc1,1.6%,-1.3,1.2%,11.5%
Cc1ccc(Cn2c(CO)cnc2SCC(=O)Nc2ccc(C)c(Cl)c2)cc1,·,21.8,·,·
Clc1ccc(-n2cnc3c(Cl)ncnc32)cc1Cl,1.4%,7.9,-3.0%,?
CCSC1=C(C#N)C(c2ccccc2OC)CC(=O)N1 (stereo unspecified),10.6%,13.8,-4.7%,2.1%
CCCCOc1ccccc1NC(=O)C=C(C)C,-2.7%,-2.5,-8.7%,-3.2%
CCOC(=O)C1CCCN(C(=O)c2cc3cc(Br)ccc3oc2=O)C1 (stereo unspecified),-3.8%,13.6,6.31µM*,5.2%
Cc1cc(C)cc(NC(=O)c2cc(C)n(Cc3cccs3)c2C)c1,-19.3%,?,?,18.4µM*
Cc1cccc(NC(=O)CN2CCN(C(=O)c3c(C)nn(Cc4ccccc4)c3C)CC2)c1C,-2.9%,14.0,4.8%,10.4%
Cc1[nH]nc(-c2ccc(OCc3cnn(-c4ccccc4)c3)cc2O)c1Oc1ccc(F)cc1,1.8%,5.0,12.5%,?
CCN(CC(=O)Nc1cc(S(=O)(=O)N2CCCCC2)ccc1C)Cc1ccccc1,-0.6%,20.0,-2.4%,20.6µM*
CN1CCc2c(c3cnc4cc(Cl)ccc4c3n2C)C1,·,71.5,·,·
Cc1ccc(C(=O)CSC2=C(C#N)C(c3ccco3)C3=C(CCCC3=O)N2)cc1 (stereo unspecified),·,13.4,5.8µM*,8.2µM*
N#CCSc1ccccc1NC(=O)CN1C(=O)C(=O)N(Cc2ccccc2)C1=O,2.5%,-8.0,0.1%,-2.5%
CC(C)C(=O)N1CCN(c2ccc(NC(=O)COc3ccccc3[N+](=O)[O-])cc2)CC1,-13.8%,8.7,4.7%,20.6µM*
COC(=O)c1cc(NC(=O)c2cccc(C(F)(F)F)c2)c(=O)oc1C/C=N/OCc1cccc(Cl)c1Cl,3.8%,-4.1,13.3%,18.4µM*
SMILES,uPA generation,Giardia kill,SW480 rereplic,MCF10A rerep
Cc1ccc(S(=O)(=O)Nc2ccc(-c3nc4ccc(C)cc4s3)cc2)cc1,16.2%,1.3,?,23.1µM*
COc1ccc(CCN2C(=O)C=CC2=O)cc1OC,-10.6%,9.4,7.31µM*,4.61µM*
O=C(COC(=O)Cc1ccccc1[N+](=O)[O-])Nc1nnc(-c2ccccc2)o1,-2.3%,26.0,-12.2%,18.4µM*
c1ccc(CN2CCC(=NNc3nc4ccccc4[nH]3)CC2)cc1,6.2%,-8.0,23.1µM*,?
COc1ccc(S(=O)(=O)N2CCCCC2)cc1NC(=O)CN(Cc1ccco1)Cc1ccco1,?,12.8,-5.6%,20.6µM*
CC1(C)CC[C@]2(CO)CC[C@]3(C)C(=CCC4[C@@]5(C)CC[C@H](O)[C@@](C)(CO)C5CC[C@]43C)[C@@H]2C1 (stereo partly specified),10.5%,-16.6,7.3%,10.3µM*
N#CN=c1snc(-c2ccccc2)n1-c1ccc(Br)cc1,·,18.1,·,·
Cc1cc(C)c(NS(=O)(=O)c2ccc(NC(=O)c3cccs3)cc2)c(C)c1,1.3%,18.9,1.8%,?
COc1ccc(Cn2c(C3CCCCC3)nc3c(c(=O)c4ccccc4n3C)c2=O)cc1,-0.8%,-21.6,-4.0%,-1.9%
NC(=O)/C=C/C(=O)Nc1ccc(Cl)cc1,-10.2%,-6.3,17.7%,14.6µM*
O=C1c2ccccc2OC2(C=Cc3ccccc3O2)N1Cc1ccccc1 (stereo unspecified),-14.3%,7.3,?,13µM*
CC(=NNC(=S)N1CCC1)c1ccccn1,-9.2%,0.9,18.9%,?
COc1ccc(N(C(=O)CNC(=O)c2ccco2)C(C(=O)NC2CCCCC2)c2ccncc2)cc1 (stereo unspecified),-0.6%,8.0,-2.4%,-7.1%
O=C(Nc1ccc(-c2nc3ccccc3o2)cc1)c1ccc(N2CCOCC2)c([N+](=O)[O-])c1,3.4%,-4.3,?,14.8%
O=C(CN(c1cccc(C(F)(F)F)c1)S(=O)(=O)c1ccc(Cl)c([N+](=O)[O-])c1)NCc1ccccc1,-5.7%,-2.1,13µM*,3.66µM*
CCOc1ccccc1C1C(C(=O)OC)=C(N)OC2=C1C(=O)CCC2 (stereo unspecified),8.6%,-0.5,2.0%,-3.2%
Cc1cc(O)ccc1N/C=C(\C#N)c1nc2ccccc2o1,1.6%,3.5,?,18.4µM*
COc1ccc(C2=NN(c3ccc(C(=O)O)cc3)C(c3ccc(OC)c(OC)c3)C2)cc1 (stereo unspecified),-1.3%,-13.1,18.4µM*,3.26µM*
Cc1ccc(S(=O)(=O)N2CCCN(C)c3nc4ccccc4nc32)cc1,-0.8%,-10.2,?,23.1µM*
CCC[C@@H]1C[C@@H](C(=O)N[C@@H]([C@H]2O[C@H](SC)[C@H](O)[C@@H](O)[C@H]2O)[C@@H](C)O)N(C)C1,·,·,9.7%,-3.2%
CC(C)(C)c1ccc(OCCn2c(CCNC(=O)C3CCCCC3)nc3ccccc32)cc1,·,4.1,·,·
Cc1nnc(-c2ccccc2)c(=O)n1/N=C/c1c(O)ccc2ccccc12,-6.1%,-3.0,6.51µM*,15.8%
COc1cccc(NC(=O)CSC2=C(C#N)C(c3ccco3)C3=C(CCCC3=O)N2)c1 (stereo unspecified),-16.0%,5.8,12.6µM*,25.1µM*
Cc1cc(C(=O)N2CCc3ccccc3C2)on1,-4.8%,22.6,-3.9%,1.8%
Cn1c(=O)c2c(nc(Cl)n2CCOc2ccccc2)n(C)c1=O,-14.1%,25.5,9.2µM*,4.4%
Cc1cc(C(=O)Nc2ccc(Cl)cc2)c(C)n1Cc1cccs1,-2.0%,-20.9,?,?
O=C(c1ccccc1)c1ccc(OCC(O)CNCc2cccc(Cl)c2)cc1 (stereo unspecified),-7.4%,-18.9,-3.3%,20.6µM*

# Compound activity from PubChem BioAssay.
